Assay results reported in the supplement of paper PMC4466140.

Key:
Assay in all cases: SPOT peptide array binding signal intensity (averaged, normalized) (arbitrary units (background-subtracted, floor 0; scale differs between SH3 domains)); higher = stronger binding of the SH3 domain to the peptide
CaNbp2 = target: CaNbp2
Method: (§1)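 GST-tagged SH3 domains from S. cerevisiae (Sc), A. gossypii (Ag), C. albicans (Ca) and S. pombe (Sp) were incubated at 10 ug/ml overnight at 4 C on cellulose SPOT membranes carrying 292 synthetic 15-mer peptides mined from the S. cerevisiae proteome (cysteines replaced by serines). Binding was detected with anti-GST antibody, HRP secondary and chemiluminescence, quantified with Genespotter, and reported as normalized spot intensities averaged over biological replicates.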

CaRvs167 = target: CaRvs167
Method: as §1

CaRvs167-3 = target: CaRvs167-3
Method: as §1

CaSho1 = target: CaSho1
Method: as §1

CaSla1-D1-D2 = target: CaSla1-D1-D2
Method: as §1

CaSla1-D3 = target: CaSla1-D3
Method: as §1

ScAbp1 = target: ScAbp1
Method: as §1

ScBbc1 = target: ScBbc1
Method: as §1

ScBem1-D1 = target: ScBem1-D1
Method: as §1

ScBzz1-D1 = target: ScBzz1-D1
Method: as §1

ScBzz1-D2 = target: ScBzz1-D2
Method: as §1

ScCyk3 = target: ScCyk3
Method: as §1

ScFus1 = target: ScFus1
Method: as §1

ScHof1 = target: ScHof1
Method: as §1

ScHse1 = target: ScHse1
Method: as §1

ScLsb1 = target: ScLsb1
Method: as §1

ScLsb2 = target: ScLsb2
Method: as §1

ScLsb3 = target: ScLsb3
Method: as §1

ScLsb4 = target: ScLsb4
Method: as §1

ScMyo3 = target: ScMyo3
Method: as §1

ScMyo5 = target: ScMyo5
Method: as §1

ScNbp2 = target: ScNbp2
Method: as §1

ScPex13 = target: ScPex13
Method: as §1

ScRvs167 = target: ScRvs167
Method: as §1

ScSho1 = target: ScSho1
Method: as §1

ScSla1-D1-D2 = target: ScSla1-D1-D2
Method: as §1

ScSla1-D3 = target: ScSla1-D3
Method: as §1

SpAbp1-D1 = target: SpAbp1-D1
Method: as §1

SpBbc1 = target: SpBbc1
Method: as §1

SpBzz1-D1 = target: SpBzz1-D1
Method: as §1

SpBzz1-D2 = target: SpBzz1-D2
Method: as §1

SpCyk3 = target: SpCyk3
Method: as §1

SpHof1 = target: SpHof1
Method: as §1

SpHof1-2 = target: SpHof1-2
Method: as §1

SpHof1-3 = target: SpHof1-3
Method: as §1

SpHse1 = target: SpHse1
Method: as §1

SpLsb1 = target: SpLsb1
Method: as §1

SpLsb4 = target: SpLsb4
Method: as §1

SpMyo1 = target: SpMyo1
Method: as §1

SpNbp2 = target: SpNbp2
Method: as §1

SpPex13 = target: SpPex13
Method: as §1

SpRvs167 = target: SpRvs167
Method: as §1

SpSla1-D1-D2 = target: SpSla1-D1-D2
Method: as §1

SpSla1-D3 = target: SpSla1-D3
Method: as §1

AgAbp1 = target: AgAbp1
Method: as §1

AgBbc1 = target: AgBbc1
Method: as §1

AgBem1-D1 = target: AgBem1-D1
Method: as §1

AgBzz1-D1 = target: AgBzz1-D1
Method: as §1

AgBzz1-D2 = target: AgBzz1-D2
Method: as §1

AgCyk3 = target: AgCyk3
Method: as §1

AgFus1 = target: AgFus1
Method: as §1

AgHof1 = target: AgHof1
Method: as §1

AgHse1 = target: AgHse1
Method: as §1

AgLsb1 = target: AgLsb1
Method: as §1

AgLsb4 = target: AgLsb4
Method: as §1

AgMyo5 = target: AgMyo5
Method: as §1

AgNbp2 = target: AgNbp2
Method: as §1

AgRvs167 = target: AgRvs167
Method: as §1

AgSho1 = target: AgSho1
Method: as §1

AgSla1-D1-D2 = target: AgSla1-D1-D2
Method: as §1

AgSla1-D3 = target: AgSla1-D3
Method: as §1

CaAbp1-D1 = target: CaAbp1-D1
Method: as §1

CaAbp1-D2 = target: CaAbp1-D2
Method: as §1

CaBbc1 = target: CaBbc1
Method: as §1

CaBem1-D1 = target: CaBem1-D1
Method: as §1

CaBzz1-D1 = target: CaBzz1-D1
Method: as §1

CaBzz1-D2 = target: CaBzz1-D2
Method: as §1

CaCyk3 = target: CaCyk3
Method: as §1

CaFus1 = target: CaFus1
Method: as §1

CaHof1 = target: CaHof1
Method: as §1

CaHse1 = target: CaHse1
Method: as §1

CaLsb1 = target: CaLsb1
Method: as §1

CaLsb4 = target: CaLsb4
Method: as §1

CaMyo5 = target: CaMyo5
Method: as §1

## LLIRWLILMPLVGSR
CaNbp2
  SPOT peptide array binding signal intensity: 1390
CaRvs167
  SPOT peptide array binding signal intensity: 524
CaRvs167-3
  SPOT peptide array binding signal intensity: 780
CaSho1
  SPOT peptide array binding signal intensity: 3580
CaSla1-D1-D2
  SPOT peptide array binding signal intensity: 30
CaSla1-D3
  SPOT peptide array binding signal intensity: 397
ScAbp1
  SPOT peptide array binding signal intensity: 35
ScBbc1
  SPOT peptide array binding signal intensity: 1.5
ScBem1-D1
  SPOT peptide array binding signal intensity: 60
ScBzz1-D1
  SPOT peptide array binding signal intensity: 37
ScBzz1-D2
  SPOT peptide array binding signal intensity: 240
ScCyk3
  SPOT peptide array binding signal intensity: 122
ScFus1
  SPOT peptide array binding signal intensity: 3690
ScHof1
  SPOT peptide array binding signal intensity: 0.25
ScHse1
  SPOT peptide array binding signal intensity: 2940
ScLsb1
  SPOT peptide array binding signal intensity: 11
ScLsb2
  SPOT peptide array binding signal intensity: 33
ScLsb3
  SPOT peptide array binding signal intensity: 850
ScLsb4
  SPOT peptide array binding signal intensity: 150
ScMyo3
  SPOT peptide array binding signal intensity: 5
ScMyo5
  SPOT peptide array binding signal intensity: 7
ScNbp2
  SPOT peptide array binding signal intensity: 566
ScPex13
  SPOT peptide array binding signal intensity: 65.2
ScRvs167
  SPOT peptide array binding signal intensity: 19.3
ScSho1
  SPOT peptide array binding signal intensity: 2890
ScSla1-D1-D2
  SPOT peptide array binding signal intensity: 23
ScSla1-D3
  SPOT peptide array binding signal intensity: 132
SpAbp1-D1
  SPOT peptide array binding signal intensity: 248
SpBbc1
  SPOT peptide array binding signal intensity: 22.8
SpBzz1-D1
  SPOT peptide array binding signal intensity: 300
SpBzz1-D2
  SPOT peptide array binding signal intensity: 13.5
SpCyk3
  SPOT peptide array binding signal intensity: 25
SpHof1
  SPOT peptide array binding signal intensity: 306
SpHof1-2
  SPOT peptide array binding signal intensity: 75.2
SpHof1-3
  SPOT peptide array binding signal intensity: 2420
SpHse1
  SPOT peptide array binding signal intensity: 2700
SpLsb1
  SPOT peptide array binding signal intensity: 2
SpLsb4
  SPOT peptide array binding signal intensity: 341
SpMyo1
  SPOT peptide array binding signal intensity: 18
SpNbp2
  SPOT peptide array binding signal intensity: 1450
SpPex13
  SPOT peptide array binding signal intensity: 232
SpRvs167
  SPOT peptide array binding signal intensity: 37.7
SpSla1-D1-D2
  SPOT peptide array binding signal intensity: ≤ 0
SpSla1-D3
  SPOT peptide array binding signal intensity: 120

## RPVPPPPPMRTTTEG
AgAbp1
  SPOT peptide array binding signal intensity: 18
AgBbc1
  SPOT peptide array binding signal intensity: 814
AgBem1-D1
  SPOT peptide array binding signal intensity: 201
AgBzz1-D1
  SPOT peptide array binding signal intensity: 156
AgBzz1-D2
  SPOT peptide array binding signal intensity: 14.5
AgCyk3
  SPOT peptide array binding signal intensity: 14
AgFus1
  SPOT peptide array binding signal intensity: 63
AgHof1
  SPOT peptide array binding signal intensity: 61.8
AgHse1
  SPOT peptide array binding signal intensity: 144
AgLsb1
  SPOT peptide array binding signal intensity: 303
AgLsb4
  SPOT peptide array binding signal intensity: 1760
AgMyo5
  SPOT peptide array binding signal intensity: 41.2
AgNbp2
  SPOT peptide array binding signal intensity: 3100
AgRvs167
  SPOT peptide array binding signal intensity: 1050
AgSho1
  SPOT peptide array binding signal intensity: 136
AgSla1-D1-D2
  SPOT peptide array binding signal intensity: 1
AgSla1-D3
  SPOT peptide array binding signal intensity: 108
CaAbp1-D1
  SPOT peptide array binding signal intensity: 364
CaAbp1-D2
  SPOT peptide array binding signal intensity: 60.5
CaBbc1
  SPOT peptide array binding signal intensity: 553
CaBem1-D1
  SPOT peptide array binding signal intensity: 166
CaBzz1-D1
  SPOT peptide array binding signal intensity: 3990
CaBzz1-D2
  SPOT peptide array binding signal intensity: 1260
CaCyk3
  SPOT peptide array binding signal intensity: 387
CaFus1
  SPOT peptide array binding signal intensity: 548
CaHof1
  SPOT peptide array binding signal intensity: 40
CaHse1
  SPOT peptide array binding signal intensity: 405
CaLsb1
  SPOT peptide array binding signal intensity: 1
CaLsb4
  SPOT peptide array binding signal intensity: 2480
CaMyo5
  SPOT peptide array binding signal intensity: 54
CaNbp2
  SPOT peptide array binding signal intensity: 1490
CaRvs167
  SPOT peptide array binding signal intensity: 1460
CaRvs167-3
  SPOT peptide array binding signal intensity: 0.75
CaSho1
  SPOT peptide array binding signal intensity: 650
CaSla1-D1-D2
  SPOT peptide array binding signal intensity: 1590
CaSla1-D3
  SPOT peptide array binding signal intensity: 928
ScAbp1
  SPOT peptide array binding signal intensity: 21
ScBbc1
  SPOT peptide array binding signal intensity: 64.8
ScBem1-D1
  SPOT peptide array binding signal intensity: ≤ 0
ScBzz1-D1
  SPOT peptide array binding signal intensity: 177
ScBzz1-D2
  SPOT peptide array binding signal intensity: 14.5
ScCyk3
  SPOT peptide array binding signal intensity: 8.5
ScFus1
  SPOT peptide array binding signal intensity: 180
ScHof1
  SPOT peptide array binding signal intensity: 46.2
ScHse1
  SPOT peptide array binding signal intensity: 63
ScLsb1
  SPOT peptide array binding signal intensity: 180
ScLsb2
  SPOT peptide array binding signal intensity: 434
ScLsb3
  SPOT peptide array binding signal intensity: 4080
ScLsb4
  SPOT peptide array binding signal intensity: 3130
ScMyo3
  SPOT peptide array binding signal intensity: 569
ScMyo5
  SPOT peptide array binding signal intensity: 239
ScNbp2
  SPOT peptide array binding signal intensity: 4580
ScPex13
  SPOT peptide array binding signal intensity: 1500
ScRvs167
  SPOT peptide array binding signal intensity: 3300
ScSho1
  SPOT peptide array binding signal intensity: 616
ScSla1-D1-D2
  SPOT peptide array binding signal intensity: 1870
ScSla1-D3
  SPOT peptide array binding signal intensity: 222
SpAbp1-D1
  SPOT peptide array binding signal intensity: 95.5
SpBbc1
  SPOT peptide array binding signal intensity: 40.5
SpBzz1-D1
  SPOT peptide array binding signal intensity: 1370
SpBzz1-D2
  SPOT peptide array binding signal intensity: 88
SpCyk3
  SPOT peptide array binding signal intensity: 112
SpHof1
  SPOT peptide array binding signal intensity: 111
SpHof1-2
  SPOT peptide array binding signal intensity: 110
SpHof1-3
  SPOT peptide array binding signal intensity: 966
SpHse1
  SPOT peptide array binding signal intensity: 147
SpLsb1
  SPOT peptide array binding signal intensity: 161
SpLsb4
  SPOT peptide array binding signal intensity: 4570
SpMyo1
  SPOT peptide array binding signal intensity: 333
SpNbp2
  SPOT peptide array binding signal intensity: 191
SpPex13
  SPOT peptide array binding signal intensity: 150
SpRvs167
  SPOT peptide array binding signal intensity: 2150
SpSla1-D1-D2
  SPOT peptide array binding signal intensity: 86
SpSla1-D3
  SPOT peptide array binding signal intensity: 33.5
